This is one part of the list. Records with an inconclusive call do not appear. Values without a mark were called inactive. The call rests on the fitted dose curve; in most records, active means well fitted inhibition curve with a large enough effect; inconclusive means small, poorly fitted or top-dose-only effect; inactive means flat fitted curve, though single readings scatter.

This assay deals with Luciferin 4-monooxygenase (Photuris pensylvanica) (UniProt Q27757). Description: Secondary assay for Inhibitors of Human Pyruvate Kinase M2 isoform: FLuc Counterscreen. Conditions: Kinase-Glo firefly luciferase, luminescence, 8 min; series mostly up to 57.5 µM; activity, negative = inhibition: at the top concentration. The protocol:
NIH Chemical Genomics Center [NCGC] Matthew G. Vander Heiden, M.D., Ph.D. [Harvard Medical School, 77 Avenue Louis Pasteur, Boston, MA 02115] MLPCN Grant: 1 R03 MH085679-01 NCGC Assay Overview: Luciferase (Kinase-Glo, Promega Corporation) was assayed for its ability to generate light using ATP and luciferin as substrates. The ATP concentration in the assay (10 uM) was within the linear range of enzyme activity for the assay conditions used. This assay was used as an counter screen for human pyruvate kinase M2 isoform.
NCGC Assay Protocol Summary: Four uL of substrate mix (final concentration, 50 mM imidazole pH 7.2, 50 mM KCl, 7 mM MgCl2, 10 uM ATP, 0.01% Tween 20, 0.05% BSA) was dispensed into white 1536 well plates. Twenty-three nL of compound was delivered by a pin tool and 2 uL of luciferase detection mix (Kinase-Glo, Promega)) was added. Following 8-minute incubation at ambient temperature, luminescence was measured by a ViewLux (Perkin Elmer) at 5 seconds exposure/plate.
Regarding `Cc1ccc(Nc2c(-c3ccc(C)s3)nc3ccccn23)cc1`, the “activity, negative = inhibition” value is -2.62%. Regarding `Cc1ccc(-c2nc3ccccn3c2Nc2ccc(F)cc2)o1`, the “activity, negative = inhibition” value is 3.49%.

For the origin of these results see PubChem BioAssay AID2265 (National Center for Advancing Translational Sciences (NCATS), 2010).
